Screening results: PubChem BioAssay, Johns Hopkins Ion Channel Center
Rows were chosen to be rich in hits. Some 1.6% of all compounds tested hit in one or more screens of this group.
KCNQ2 inh – rat KCNQ2 potassium channel inhibitors, primary screen, cell-based, CHO-K1, FluxOR thallium flux, B-score. Potassium voltage-gated channel subfamily KQT member 2 (Rattus norvegicus), O88943. 20 min; stronger effect = lower value. B-score at 10 µM. 1.1% of 310,000 active. AID 2156, 2009;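 active means fluorescence ratio B-score at most minus 3 library SDs, with starting brightness B-score within 2 library SDs, cut at about -5.5 in these data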
KCNQ2 pot – potentiators of rat KCNQ2 potassium channel; 0.54% of 310,000 active; CHO-K1 KCNQ2, FluxOR thallium flux fluorescence; stronger effect = higher value; AID 2239, 2010; Potassium voltage-gated channel subfamily KQT member 2 (Rattus norvegicus), O88943; B-score at 10 µM;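 active means fluorescence ratio B-score at least 3 SD of library B-scores, with initial fluorescence B-score within 3 of them, cut at about 5.3 in these data; same plate scores as AID 2156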;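 further: B-score of peak minus minimum over baseline fluorescence ratio after K+ and Tl+ stimulus; positive B-score means potentiation of KCNQ2 with more thallium influx and brighter signal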
Kir21 conf inh – mouse Kir2.1 channel blockers, retest, confirmation, cell-based, FluxOR thallium flux, duplicate. 41% of 2,300 active. shares compounds with KCNQ2 pot. AID 2032, 2009. Kir2.1-expressing cells, FluxOR thallium flux fluorescence; stronger effect = lower value. Tl flux remaining, % of negative control (stronger effect = lower value), % at 10 µM;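 active means Primary-screen hit whose thallium flux fell at least 3 control SD below untreated wells in both duplicates, with normal baseline fluorescence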
Target sequence (P35561 whole entry, looked up): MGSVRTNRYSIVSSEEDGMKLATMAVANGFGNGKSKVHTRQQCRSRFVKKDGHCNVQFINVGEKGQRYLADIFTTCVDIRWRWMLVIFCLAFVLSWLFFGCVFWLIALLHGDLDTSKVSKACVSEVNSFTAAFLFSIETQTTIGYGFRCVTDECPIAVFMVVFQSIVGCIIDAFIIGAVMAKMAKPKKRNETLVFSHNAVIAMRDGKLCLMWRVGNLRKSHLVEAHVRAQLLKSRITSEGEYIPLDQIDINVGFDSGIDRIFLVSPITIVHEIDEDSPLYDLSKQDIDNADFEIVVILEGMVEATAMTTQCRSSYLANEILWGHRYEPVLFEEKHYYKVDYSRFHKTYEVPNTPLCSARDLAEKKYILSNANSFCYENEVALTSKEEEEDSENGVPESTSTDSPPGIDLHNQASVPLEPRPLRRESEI
HEK293 ctr – parental HEK293 activity in Kir2.1 inhibitor counter-screen | shares compounds with KCNQ2 pot | FluxOR signal as % of negative control (100 = no effect), % at 10 µM | parental HEK293 cells, FluxOR thallium flux fluorescence; 0% = unstimulated blank wells | 19% of 2,300 active;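 active means dye signal at least 3 control SD above or below untreated wells in both duplicates, raw fluorescence within 3, either direction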;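 further: percent is based on the flux ratio of peak minus minimum fluorescence over baseline F0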
CHO-K1 Tl ctr – nonspecific thallium flux increase in parental CHO-K1, confirmation, counter-screen for KCNQ2 potentiator project, cell-based, FluxOR thallium flux, duplicate | shares compounds with KCNQ2 pot | parental CHO-K1 cells, FluxOR thallium flux fluorescence; zero = vehicle mean+3SD, 100% = vehicle-minus-blank window | activity increase over 3SD of controls, % at 10 µM | 43% of 1,200 active | AID 2282, 2010;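 active means signal rise of at least 3 SD above the untreated control mean, in both duplicate wells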;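 further: counter screen of KCNQ2 potentiator hits so any rise reflects channel-independent effects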
KCNQ1 pot spec – human KCNQ1 channel potentiation off-target, confirmation, selectivity assay for KCNQ2 potentiator project, cell-based, CHO, FluxOR thallium flux | shares compounds with KCNQ2 pot | CHO KCNQ1 stable, FluxOR thallium flux fluorescence; beyond 3SD, as % of vehicle-control signal | activation over 3SD threshold, % at 10 µM | 28% of 1,200 active | AID 2283, 2010;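 active means fluorescence ratio rise of at least 3 SD of vehicle wells above their mean, in both replicate wells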
KCNQ2 pot confirm – rat KCNQ2 channel potentiators, confirmation, cell-based, CHO, FluxOR thallium flux, duplicate; shares compounds with KCNQ2 pot; CHO-KCNQ2 cells, FluxOR thallium flux fluorescence; potentiation, less the hit threshold, % at 10 µM; 68% of 1,200 active;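 active means fluorescence ratio rising 3 SD or more over the vehicle control mean in both replicates, plus primary screen hit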;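 further: peak minus minimum thallium fluorescence divided by baseline after K/Tl stimulus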
Kir2-1 sel – mouse Kir2.1 channel activation off-target, confirmation, selectivity assay for KCNQ2 potentiator project, cell-based, HEK293, FluxOR thallium flux. HEK293 Kir2.1, FluxOR thallium flux fluorescence. shares compounds with KCNQ2 pot. activity over 3SD threshold, % at 10 µM. 2% of 1,200 active;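 active means fluorescence ratio rise of at least 3 SD above the vehicle-control mean, seen in both replicates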
KCNQ2 W236L MoA – potentiators of retigabine-insensitive KCNQ2 W236L, mechanism study for KCNQ2 potentiator project, cell-based, rat KCNQ2 W236L, CHO, automated patch clamp; shares compounds with KCNQ2 pot; automated patch clamp current; current increase over 3SD of negative controls (%), stronger effect = higher value, % at 25 µM; 10% of 940 active; AID 2558, 2010;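 active means current increase at least 3 SD of the untreated controls above them in both duplicate recordings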
Large screens that a line does not name were inactive (follow-up assays come after a bar, where shown).

Cc1cc(OC(C)C(=O)NNC(=O)Nc2ccc(F)cc2F)cc(C)c1Cl (stereo not given)	KCNQ2 pot 7.5 | Kir21 conf inh inactive | HEK293 ctr inactive | CHO-K1 Tl ctr inactive | KCNQ1 pot spec inactive | KCNQ2 pot confirm inactive | Kir2-1 sel inactive | KCNQ2 W236L MoA inactive
Cc1ccc(N2CC(C(=O)OCC(=O)c3ccc([N+](=O)[O-])cc3)CC2=O)cc1 (stereo not given)	none
CNCC[C@H](Oc1cccc2ccccc12)c1cccs1	none (no result: KCNQ2 pot) | Kir21 conf inh inactive | HEK293 ctr inactive
CCCCc1nc(SCC(=O)N2CCCCC2)c2c(=O)n(C)c(=O)n(C)c2n1	KCNQ2 pot 26.4 | Kir21 conf inh inactive | HEK293 ctr inactive | CHO-K1 Tl ctr inactive | KCNQ1 pot spec inactive | KCNQ2 pot confirm 100.5 | Kir2-1 sel inactive | KCNQ2 W236L MoA inactive
O=S(=O)(c1ccc(N2CCC(c3ccc(Cl)cc3)=N2)cc1)N(CCO)CCO	none
N#Cc1ccccc1NC(=O)CN(Cc1ccccc1)Cc1ccccc1	none (no result: KCNQ2 pot)
COc1ccc(CCNCC(O)COc2ccc(OC)cc2C(C)(C)C)cc1 (stereo not given)	none (no result: KCNQ2 pot) | Kir21 conf inh 56.0% | HEK293 ctr inactive
COc1ccccc1CCNC(C)CCc1ccc(O)cc1 (stereo not given)	none (no result: KCNQ2 pot)
O=C(/C=C/c1ccccc1Cl)c1ccccc(=O)c1O	KCNQ2 pot 8.4 | Kir21 conf inh inactive | HEK293 ctr 153% | CHO-K1 Tl ctr inactive | KCNQ1 pot spec 4.1 | KCNQ2 pot confirm inactive | Kir2-1 sel inactive
Cc1ccc(CNCCCSc2nc(C)cc(C)n2)cc1	none (no result: KCNQ2 pot)
c1ccc(CNc2c3ccccc3nc3ccccc23)cc1	none | Kir21 conf inh 24% | HEK293 ctr inactive
CCn1nc(NC(=O)C(C)(C)C)c2cc3cccc(C)c3nc21	KCNQ2 pot 8.5 | Kir21 conf inh inactive | HEK293 ctr inactive | CHO-K1 Tl ctr 20 | KCNQ1 pot spec 3.4 | KCNQ2 pot confirm inactive | Kir2-1 sel inactive | KCNQ2 W236L MoA inactive
O=C(Nc1cccnc1)Nc1cccc(F)c1	KCNQ2 pot 6.7 | Kir21 conf inh inactive | HEK293 ctr inactive | CHO-K1 Tl ctr 2.5 | KCNQ1 pot spec 7.3 | KCNQ2 pot confirm 16 | Kir2-1 sel inactive | KCNQ2 W236L MoA 18%
O=C(Cn1cc(S(=O)(=O)Cc2cccc(F)c2)c2ccccc21)N1CCOCC1	none
CC(C)CN(CC(C)C)CC(O)COc1ccc([N+](=O)[O-])cc1 (stereo not given)	none (no result: KCNQ2 pot)
CCOc1ccc(-n2cc(-c3ccccc3)c3c(=S)nc[nH]c32)cc1	KCNQ2 pot 6.9 | Kir21 conf inh inactive | HEK293 ctr 148% | CHO-K1 Tl ctr 11 | KCNQ1 pot spec inactive | KCNQ2 pot confirm 0.0 | Kir2-1 sel inactive | KCNQ2 W236L MoA inactive
CCn1c(=O)cc(SCC(=O)NCC2CCCO2)c2ccccc21 (stereo not given)	none
COCc1ccc(C(=O)N2CCCC(Nc3ccc4c(c3)OCCO4)C2)o1 (stereo not given)	none
CN(C(=S)NC(=O)c1ccccc1)C1CCCCC1	none
CC1=CC(C)(C)N(C(=O)c2ccccc2)c2ccc(C)cc21	none (no result: KCNQ2 pot)
COc1ccc(C(C)NC(=S)NCc2ccc(F)cc2)cc1 (stereo not given)	none
O=C(NC(=S)Nc1ccccc1N1CCCCC1)c1ccco1	none
O=C(CCSc1nc(-c2ccco2)cc(C(F)(F)F)n1)N1CCN(c2ccccn2)CC1	none (no result: KCNQ2 pot)
CCC(=O)OCc1c(C(F)(F)F)nn(C)c1Sc1ccc(F)cc1	none (no result: KCNQ2 pot) | Kir21 conf inh 48% | HEK293 ctr inactive
CCN1/C(=C/C=C/C=C/C=C/c2sc3ccccc3[n+]2CC)Sc2ccccc21	none (no result: KCNQ2 pot)
CCCn1c(SCC(=O)N2CCN(C(C)=O)CC2)nc2sc3c(c2c1=O)CCC3	KCNQ2 pot 6.09 | Kir21 conf inh inactive | HEK293 ctr 290.0% | CHO-K1 Tl ctr 14.6 | KCNQ1 pot spec inactive | KCNQ2 pot confirm 23.5 | Kir2-1 sel inactive | KCNQ2 W236L MoA inactive
O=C(c1ccc(Cl)c(S(=O)(=O)N2CCCC2)c1)N1CCN(c2ccccn2)CC1	none
CC1(C)CC(=O)C(C(c2ccco2)C2C(=O)CC(C)(C)CC2=O)C(=O)C1	KCNQ2 pot 9.8 | Kir21 conf inh inactive | HEK293 ctr 74% | CHO-K1 Tl ctr inactive | KCNQ1 pot spec inactive | KCNQ2 pot confirm 40 | Kir2-1 sel inactive | KCNQ2 W236L MoA inactive
CC1(C)C2CC[C@]3(C)C(CC=C4[C@@H]5C[C@@](C)(CO)[C@@H](O)C[C@]56C[C@@H](OC6=O)[C@]43C)[C@@]2(C)CC[C@@H]1O (stereo not given in full)	none
NC(=O)C1=C[C@H](c2ccc(Br)cc2)C[C@H](OCc2ccc(CO)cc2)O1	none | Kir21 conf inh 45% | HEK293 ctr inactive
Cc1ccc(NC(=O)/C(=C/c2ccco2)c2ccccc2)c(C)c1	none (no result: KCNQ2 pot)
COc1ccc(CCC(C)NCCc2ccc(Cl)cc2Cl)cc1 (stereo not given)	none (no result: KCNQ2 pot) | Kir21 conf inh 16.0% | HEK293 ctr inactive
CCc1cc(C(=O)OC)c(NC(=O)CC2NCCNC2=O)s1 (stereo not given)	none
NS(=O)(=O)c1cccc(NC(=O)COC(=O)C2(c3cccc(F)c3)CCCC2)c1	none
CS(=O)(=O)N1CCc2cc(C(=O)N3CCCC3)ccc21	none (no result: KCNQ2 pot)
O=C1NC(=S)S/C1=C\c1ccc2ccccc2c1	KCNQ2 pot 11 | Kir21 conf inh inactive | HEK293 ctr inactive | CHO-K1 Tl ctr 54.7 | KCNQ1 pot spec inactive | KCNQ2 pot confirm 41.8 | Kir2-1 sel inactive | KCNQ2 W236L MoA inactive
CN(C)CCOCCOc1ccc(Cl)cc1C(C)(C)C	none (no result: KCNQ2 pot) | Kir21 conf inh 34% | HEK293 ctr inactive
O=C1C(c2ccccc2)=[N+]([O-])c2ccccc21	none (no result: KCNQ2 pot)
C#CCN(C)Cc1ccccc1	none (no result: KCNQ2 pot)
CSCCC(NC(=O)c1ccc(Cl)cc1Cl)C(=O)NCc1ccccn1 (stereo not given)	none (no result: KCNQ2 pot)
COCCC(=O)N1CCC(Oc2ccc(C(=O)NCc3nccn3C)cc2)CC1	none (no result: KCNQ2 pot)
